The other results are listed elsewhere or left out. Inconclusive results are not listed. The source made the active and inactive calls. Calls come from the whole dose curve; as a rule, active = well fitted inhibition curve with a large enough effect; inconclusive = small, poorly fitted or top-dose-only effect, or another doubt; inactive = no such curve, though single readings can be large or run the other way.

Chain of Luciferin 4-monooxygenase (Photinus pyralis) (P08659 whole entry, looked up): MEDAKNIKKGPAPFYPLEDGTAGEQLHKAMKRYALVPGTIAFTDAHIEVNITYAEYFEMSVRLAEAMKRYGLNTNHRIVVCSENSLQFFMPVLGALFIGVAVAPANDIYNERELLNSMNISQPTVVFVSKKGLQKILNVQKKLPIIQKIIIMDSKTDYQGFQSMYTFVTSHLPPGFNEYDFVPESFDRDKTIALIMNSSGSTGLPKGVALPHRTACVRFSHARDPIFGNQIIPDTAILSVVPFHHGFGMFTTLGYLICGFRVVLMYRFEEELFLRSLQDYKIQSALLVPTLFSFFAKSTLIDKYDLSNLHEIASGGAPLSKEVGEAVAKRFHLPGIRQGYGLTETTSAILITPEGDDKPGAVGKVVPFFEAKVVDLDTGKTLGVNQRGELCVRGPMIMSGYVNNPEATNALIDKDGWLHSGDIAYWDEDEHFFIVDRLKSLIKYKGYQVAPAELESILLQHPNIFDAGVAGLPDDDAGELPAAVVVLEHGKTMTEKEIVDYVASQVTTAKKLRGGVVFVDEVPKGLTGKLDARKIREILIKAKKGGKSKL

In this assay the target is Luciferin 4-monooxygenase (Photinus pyralis) (UniProt P08659). Description: Biochemical FLuc counterscreen for small molecule modulators of PMP22 gene expression (AID 1508640). Note: % of control where 0% means no effect. The settings on record: purified P. pyralis FLuc, luminescence, 10 min; series mostly up to 57.5 µM; activity, negative = inhibition: at the top concentration. An excerpt:
Assay Provider: Jim Inglese Ph.D. National Center for Advancing Translational Science, National Institutes of Health, Rockville, MD CMT is a heterogeneous group of neurological disorders that affect approximately 1 in 2,500 people. In particular, the most common form of CMT, CMT1A is genetically linked to the duplication of the PMP22 gene which leads to Schwann cell overexpression, thus manifesting itself as a typical case of dose-sensitive diseases. To identify small molecule compounds that can mediate the expression of PMP22 we developed a phenotypic assay screening strategy by utilizing genome editing techniques to construct Schwann cell lines containing novel reporter technology to monitor the transcriptional or translational regulation of PMP22. For high sensitivity we use a bioluminescent reporter system embedded in the 3' UTR of the PMP22 gene (S16(c9) Pmp22-F2sN) to identify compounds that inhibit gene expression. […] We can further discriminate the effect of all transcriptionally active molecules on PMP22 translation or stability with an assay that incorporates a short NLuc peptide (HiBiT) at the C-terminus of expressed PMP22 (S16(f8) PMP22-HiBiT) allowing alpha complementation and luminescence detection of membrane-associated PMP22 protein. These assays were screened against the NCATS Sytravon Library Collection. Miniaturization of these assays to 1536-well plate format for quantitative high throughput screening (qHTS) yielded rich data sets immediately from the qHTS assay (S16(c9) Pmp22-F2sN), when compared with data from a cell viability assay (Cell TiterGlo) to identify compounds that decreased the output signals through cellular toxicity to streamline the selection process of actives for subsequent characterization using the HiBiT assay (S16(f8) PMP22-HiBiT).
Biochemical FLuc assay PROTOCOL TABLE (format as described by Inglese J, Shamu CE and Guy RK. 2007) SEQUENCE No. (e.g., 1, 2, 3, etc.); PARAMETER (e.g., Cells, Incubation, Reagent, etc.); VALUE and DESCRIPTION. 1. Reagent. Add 3 uL substrate per well into Greiner 1536-well white/solid bottom high base, medium binding plates. 2. Compounds. Library compounds and controls added at 23nL per well, transferred by Pin Tool. 3. Incubation. Incubate plates 15 min at ambient temperature. 4. Reagent. Add 1uL FLuc enzyme solution per well of Greiner 1536-well plates. 5. Incubation. Incubate plates at room temperature for 10 min., protect from light. 6. Detector. FLuc luminescence measured using CCD-based camera (Viewlux). NOTES (numbers refer to Sequence numbers above; values are from representative experiments) 1. Dispense freshly prepared substrate (final concentration of 10 uM D-Luciferin, 10 mM Mg-Acetate, 50 mM Tris Acetate pH 7.6, 10 uM ATP, 0.01 % Tween-20, 0.05 % BSA) into 1,536-well Greiner white/solid bottom high base, medium binding plates. Protect from light. 4. Freshly prepared enzyme solution containing 10 nM P. pyralis in 50 mM Tris Acetate was filtered through a […] prior to dispensing. 6. Luminescence Read (Fluc): Clear filter; Exposure = 10 sec, Gain = High, Speed = Slow, Binning = 2X REFERENCES: 1. Inglese J, Shamu CE and Guy RK, Reporting data from high throughput screening of small molecule libraries, Nature Chemical Biology, 2007, 3(8): 438-441. doi.org/10.1038/nchembio0807-438 2. Yasgar A, Shinn P, Jadhav A, Auld DS, Michael S, Zheng W, Austin CP, Inglese J and Simeonov A, Compound Management for Quantitative High-Throughput Screening. J. Assoc. Lab. Auto., 2008, 13: 79-89. doi: 10.1016/j.jala.2007.12.004 3. […] Chemistry & Biology, 2012, 19: 1060-1072. doi.org/10.1016/j.chembiol.2012.07.015
With `Cc1ccc(C)n1-c1nnc(N2CCC(C(=O)NCc3ccccc3Cl)CC2)s1`, the “activity, negative = inhibition” value was 3.2% (inactive).
As to `CCC1=Nc2cc(C(=O)NCCCOC(C)C)ccc2Sc2ccc(C)cc21`, the “activity, negative = inhibition” value was 7.24% (inactive).
As for `CCOC(=O)C1CCN(C(=O)CSc2c3c(nc4ccc(Cl)cc24)CCCC3)CC1`, the “activity, negative = inhibition” value is -10.6% (inactive).
In the case of `COc1ccccc1-c1cc(C(F)(F)F)nc(S(=O)(=O)CCCC(=O)Nc2ccc(F)cc2F)n1`, the “activity, negative = inhibition” value was -2.16% (inactive).
Turning to `CCOc1ccc(NC(=O)c2c(NC(=O)Cc3ccccc3)sc3c2CCC(C)C3)cc1` (centres undefined), the “activity, negative = inhibition” value is -21.9% (inactive).
Turning to `CCCn1c(=N)c(C(=O)NCc2ccccc2)cc2c(=O)n3cccc(C)c3nc21`, the “activity, negative = inhibition” value is -4.12% (inactive).
Turning to `COc1ccccc1Nc1c2c(nc3ccc(NC(=O)/C=C/c4cc(OC)c(OC)c(OC)c4)cc13)CCCC2`, the “activity, negative = inhibition” value is 14.3% (inactive).
The same measure for `O=C(c1ccc(C(F)(F)F)cc1)N1CCC(c2nc(-c3ccc(S(=O)(=O)N4CCCC4)cc3)no2)CC1`: -8.99% (inactive); for `CCc1ccc(C2CC(=O)c3c([nH]c(C(=O)OCc4ccc(C)cc4)c3C)C2)cc1` (centres undefined): 0.949% (inactive); for `CCCCOc1ccc(CN2C(=O)C(=O)c3cc(Br)cc(C)c32)cc1OC`: -19.2% (inactive).
As for `CCOCCCNC(=O)c1c(NC(=O)c2nc(SC)ncc2Cl)sc2c1CCCC2`, the “activity, negative = inhibition” value is 5.33% (inactive).
The same measure for `CCCS(=O)(=O)c1ncc(Cl)c(C(=O)Nc2scc(-c3ccccc3)c2C(=O)OCC)n1`: -3.4% (inactive); for `COc1ccc(CCNC(=O)c2cc(=O)c3c(C)cc(C)cc3o2)cc1OC`: -17.4% (inactive).
`CC(C)(C)c1ccc(C(=O)NCC(c2ccco2)S(=O)(=O)c2ccc(F)cc2)cc1` (centres undefined): the “activity, negative = inhibition” value is -13.4% (inactive).
On to `Cc1ccc(OCCSc2nc3ccc(NC(=O)COc4ccc(C)cc4)cc3s2)cc1`, for which the “activity, negative = inhibition” value is 2.02% (inactive).
To `CCOC(=O)c1c(C)[nH]c(CCC(=O)NCCCN2CCN(c3cccc(Cl)c3)CC2)c1C` belongs 2.39% (inactive).
On to `CCOC(=O)c1ccc(NC(=O)CSc2nc3c([nH]c4ccccc43)c(=O)n2C)cc1`, for which the “activity, negative = inhibition” value is -12.3% (inactive).
For the compound `CCC1CCCCN1CCCNC(=O)c1cc2c(Cl)nc3ccccc3c2s1` (centres undefined), the “activity, negative = inhibition” value is -2.7% (inactive).
To `O=S(=O)(c1ccc(Cl)cc1)c1nnn2c1nc(NC1CCCC1)c1sccc12` belongs -5.21% (inactive).
The same measure for `O=C(NCCCN1CCN(c2cccc(Cl)c2)CC1)c1nnc(Cc2ccc(F)cc2Cl)o1`: -10.3% (inactive).
As for `Cc1nnc(SCC(=O)NCc2ccccc2Cl)c2nn(-c3ccccc3)c(C)c12`, the “activity, negative = inhibition” value was -3.49% (inactive).
In the case of `O=C(CCS(=O)(=O)c1ccccc1)N(Cc1cccnc1)c1nc2c(F)cccc2s1`, the “activity, negative = inhibition” value was -3.07% (inactive).
The same measure for `CC(=O)N1CCCc2cc(S(=O)(=O)N3CCCC(C(=O)N4CCN(c5cccc(Cl)c5)CC4)C3)ccc21` (centres undefined): -3.04% (inactive).
The same measure for `Cc1ccc(NC(=O)c2nc(S(=O)(=O)Cc3cccc(C)c3)ncc2Cl)cc1`: -10.5% (inactive).
The same measure for `Cc1ccccc1CNC(=O)CSc1nnc(C)c2c(C)n(-c3ccccc3)nc12`: -2.97% (inactive).
Take `Cc1sc(C2C(C#N)=C(N)N(c3cccc(Cl)c3)C3=C2C(=O)CCC3)cc1CN1CCOCC1` (centres undefined): the “activity, negative = inhibition” value was 1.68% (inactive).
For `COc1cccc(NC(=O)N(Cc2cn(C)c3ccccc23)C2CCCCCC2)c1`, the “activity, negative = inhibition” value was 0.718% (inactive).
Regarding `O=C(c1ccc2c(c1)N(Cc1ccc(F)cc1)C(=O)c1ccccc1S2(=O)=O)N1CCN(c2ccccn2)CC1`, the “activity, negative = inhibition” value was 9.29% (inactive).
The same measure for `CCCn1c2ccccc2c2cnn(CC(=O)NCC3CCN(Cc4ccc(C)cc4)CC3)c(=O)c21`: 11.2% (inactive); for `COc1ccc(-c2onc(C)c2C)cc1S(=O)(=O)NCC1CCN(Cc2cccc(F)c2)CC1`: -1.38% (inactive).
Turning to `Cc1ccc(CCNC(=O)C2CCN(c3nnc(-n4cccc4CNc4ccc(C)cc4)s3)CC2)cc1`, the “activity, negative = inhibition” value is -6.01% (inactive).
The same measure for `Cc1cccc(Nc2cc(C)nc(-n3nc(C)cc3C)n2)c1`: -12.2% (inactive); for `Cc1cc(F)ccc1NS(=O)(=O)c1ccc(-n2cccn2)cc1`: 10.4% (inactive); for `CCOC(=O)c1c(C)[nH]c(CCC(=O)NCCCN2CCN(c3cc(C)ccc3C)CC2)c1C`: -2.52% (inactive).
To `CCCN1C(=O)C(O)(CC(=O)c2ccc(CC)cc2)c2cc(Br)ccc21` (centres undefined) belongs -8.85% (inactive); to `Cc1cc(OCC(=O)NCC2(N(C)C)CCCCC2)cc(C)c1Cl`, -9.58% (inactive); to `COc1cccc(NC(=O)CSC2=Nc3ccccc3C3=NC(CC(=O)NC4CCCCC4)C(=O)N23)c1` (centres undefined), -5.76% (inactive).
To `Cc1ccc(Cn2c(C)c3cnn(CC(=O)NCc4ccccc4)c(=O)c3c2C)cc1` belongs -12.3% (inactive); to `CCOC(=O)c1ccc(N2C(=O)c3n[nH]c(C)c3C2c2ccc(O)c(OC)c2)cc1` (centres undefined), 5.22% (inactive).

The values above are taken from PubChem BioAssay (NCATS).
